SMILES strings stand for the structures. Calls of active or inactive are those of the source. The calls were made as follows: active = hit-call score of the fitted dose curve at least 0.9, where 1 is the maximum; inactive = score below 0.9.

What is called AC50 is the concentration giving half of the maximal activity seen.

Read-out in one assay: Cyclin D2 (CCND2), CCND2 (gene 894)
Nature of the assay: LTEA_HepaRG_CCND2: Life Technologies and Expression Analysis (LTEA) Assay for Cyclin D2 (CCND2) using HepaRG (AID 2283449).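 Also: CCND2 transcript measured by TaqMan qRT-PCR and normalised to three housekeeping genes.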 The conditions noted are these: mRNA level, 48 h; actives raise or lower the signal. Summed up:
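In this HepaRG study, an eight-point concentration series (max 100 uM, 0.5% DMSO) is applied for 48 h. CCND2 mRNA change is derived by qRT-PCR normalised to ACTB, GAPDH and POLR2A.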
Regarding `COc1ccc2c(c1)c(CC(=O)O)c(C)n2C(=O)c1ccc(Cl)cc1`, the compound was classed as inactive.

For the compound `CNCc1cc(F)ccc1Oc1ccc(Cl)c(Cl)c1`, the compound was called inactive.

`C[Si]1(C)O[Si](C)(C)O[Si](C)(C)O[Si](C)(C)O1`: the call was inactive.

In the case of `COCCOCCOC`, the result was inactive.

For `COC(=O)c1ccc(O)cc1`, the call was inactive.

Take `O=C(O)CCCCC(=O)O`: the result was inactive.

Consider `Cc1cc(=O)[nH]c(=S)[nH]1`, for which the result was inactive.

Take `Cc1nc(-c2ccc3c(c2)CCN(CCC2CCC(NC(=O)/C=C/c4ccc(F)cc4)CC2)CC3)no1` (configuration not stated): the call was inactive.

As for `CC1=C(/C=C/C(C)=C/C=C/C(C)=C/CO)C(C)(C)CCC1`, the call was inactive.

As for `CC(=O)OC/C=C(\C)CCC=C(C)C`, the result was inactive.

For the compound `COc1ccc(C)cc1N`, the call was inactive.

In the case of `OC[C@@H](O)[C@@H](O)[C@H](O)[C@H](O)CO`, the compound was called inactive.

On to `NS(=O)(=O)c1cc2c(cc1Cl)NCNS2(=O)=O`, for which the outcome was inactive.

In the case of `NCCO`, the outcome was inactive.

Consider `COc1ccc(S(=O)(=O)N2C(=O)[C@@](c3ccccc3OC)(N3C[C@H](O)C[C@H]3C(=O)N(C)C)c3cc(Cl)ccc32)c(OC)c1`, for which the call was inactive.

For the compound `c1cc(-c2ccncc2)ccn1`, the outcome was inactive.

On to `Cc1nc(C)nc(N2C[C@@H](C)N(c3ccnc([C@@H](C)O)n3)[C@@H](C)C2)n1`, for which the outcome was inactive.

Regarding `Cc1cccc([N+](=O)[O-])c1C`, the compound was called inactive.

Take `Cc1oc(-c2ccccc2)nc1CCOc1cccc2c1ccn2CCC(=O)O`: the outcome was inactive.

Regarding `CCOC(=O)CCC(=O)OCC`, the compound was called inactive.

Take `CN[C@H]1CC[C@@H](c2ccc(Cl)c(Cl)c2)c2ccc(S(N)(=O)=O)cc21`: the call was inactive.

With `NC(=O)Cn1c(=O)cc(CCN2CCN(c3nccc4sccc34)CC2)c2ccc(F)cc21`, the compound was classed as inactive.

With `CCCCCC(=O)O`, the compound was called inactive.

Consider `Cc1ccc(C)c(O)c1C`, for which the result was inactive.

Regarding `CC=Cc1ccc(O)c(OC)c1`, the compound was called inactive.

In the case of `CCCCN(CCCC)CCCC`, the result was inactive.

Turning to `C=CCc1ccc(O)c(OC)c1`, the call was inactive.

Turning to `CCCCCCCCCCCCCO`, the compound was called inactive.

`CC(CO)OC(C)CO` (configuration not stated) (tested in a mixture with another compound): the compound was classed as inactive.

Read-out in a further assay: Cyclin Dependent Kinase Inhibitor 1A (CDKN1A), CDKN1A (gene 1026)
The experiment in a line: LTEA_HepaRG_CDKN1A: Life Technologies and Expression Analysis (LTEA) Assay for Cyclin Dependent Kinase Inhibitor 1A (CDKN1A) using HepaRG (AID 2283450). As to conditions: mRNA level, 48 h; actives raise or lower the signal. The gist of the method: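 Differentiated human HepaRG cells, pre-cultured 48 h, were exposed in duplicate for 48 h in serum-free induction medium to eight half-log concentrations up to 100 uM (0.5% DMSO). CDKN1A mRNA was measured by qRT-PCR, normalized to ACTB/GAPDH/POLR2A, bidirectionally fitted versus DMSO.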
Consider `COc1ccc2c(c1)c(CC(=O)O)c(C)n2C(=O)c1ccc(Cl)cc1`, for which the compound was classed as inactive.

On to `CNCc1cc(F)ccc1Oc1ccc(Cl)c(Cl)c1`, for which the AC50 is 20.5 µM (active).

For `C[Si]1(C)O[Si](C)(C)O[Si](C)(C)O[Si](C)(C)O1`, the compound was called inactive.

Take `COCCOCCOC`: the outcome was inactive.

`COC(=O)c1ccc(O)cc1`: the result was inactive.

For the compound `O=C(O)CCCCC(=O)O`, the call was inactive.

As to `Cc1cc(=O)[nH]c(=S)[nH]1`, the outcome was inactive.

In the case of `Cc1nc(-c2ccc3c(c2)CCN(CCC2CCC(NC(=O)/C=C/c4ccc(F)cc4)CC2)CC3)no1` (configuration not stated), the result was inactive.

With `CC1=C(/C=C/C(C)=C/C=C/C(C)=C/CO)C(C)(C)CCC1`, the result was inactive.

Take `CC(=O)OC/C=C(\C)CCC=C(C)C`: the result was inactive.

In the case of `COc1ccc(C)cc1N`, the compound was classed as inactive.

In the case of `OC[C@@H](O)[C@@H](O)[C@H](O)[C@H](O)CO`, the call was inactive.

Take `NS(=O)(=O)c1cc2c(cc1Cl)NCNS2(=O)=O`: the compound was classed as inactive.

With `NCCO`, the compound was called inactive.

On to `COc1ccc(S(=O)(=O)N2C(=O)[C@@](c3ccccc3OC)(N3C[C@H](O)C[C@H]3C(=O)N(C)C)c3cc(Cl)ccc32)c(OC)c1`, for which the AC50 is 84.9 µM (active).

Regarding `c1cc(-c2ccncc2)ccn1`, the call was inactive.

Take `Cc1nc(C)nc(N2C[C@@H](C)N(c3ccnc([C@@H](C)O)n3)[C@@H](C)C2)n1`: the call was inactive.

In the case of `Cc1cccc([N+](=O)[O-])c1C`, the call was inactive.

Regarding `Cc1oc(-c2ccccc2)nc1CCOc1cccc2c1ccn2CCC(=O)O`, the concentration at half-maximal activity (AC50) is 71.2 µM (active).

Regarding `CCOC(=O)CCC(=O)OCC`, the compound was called inactive.

As to `CN[C@H]1CC[C@@H](c2ccc(Cl)c(Cl)c2)c2ccc(S(N)(=O)=O)cc21`, the compound was called inactive.

As for `NC(=O)Cn1c(=O)cc(CCN2CCN(c3nccc4sccc34)CC2)c2ccc(F)cc21`, the concentration at half-maximal activity (AC50) was 50 µM (active).

In the case of `CCCCCC(=O)O`, the result was inactive.

On to `Cc1ccc(C)c(O)c1C`, for which the call was inactive.

Take `CC=Cc1ccc(O)c(OC)c1`: the result was inactive.

As for `CCCCN(CCCC)CCCC`, the compound was called inactive.

On to `C=CCc1ccc(O)c(OC)c1`, for which the compound was called inactive.

In the case of `CCCCCCCCCCCCCO`, the result was inactive.

Turning to `CC(CO)OC(C)CO` (configuration not stated) (tested in a mixture with another compound), the call was inactive.

Read-out in another assay: Cyclin D1 (CCND1), CCND1 (gene 595)
The experiment in a line: LTEA_HepaRG_CCND1: Life Technologies and Expression Analysis (LTEA) Assay for Cyclin D1 (CCND1) using HepaRG (AID 2283451).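 As to AC50: TaqMan qRT-PCR transcript level normalised to ACTB GAPDH and POLR2A housekeeping genes.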 The conditions noted are these: mRNA level, 48 h; actives raise or lower the signal. Summed up: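 Differentiated human HepaRG cells in serum-free induction medium were exposed 48 h to eight half-log concentrations up to 100 uM in 0.5% DMSO; mRNA quantified by TaqMan qRT-PCR, normalized to ACTB, GAPDH, POLR2A, fitted bidirectionally versus DMSO.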
Turning to `COc1ccc2c(c1)c(CC(=O)O)c(C)n2C(=O)c1ccc(Cl)cc1`, the compound was classed as inactive.

On to `CNCc1cc(F)ccc1Oc1ccc(Cl)c(Cl)c1`, for which the compound was classed as inactive.

Take `C[Si]1(C)O[Si](C)(C)O[Si](C)(C)O[Si](C)(C)O1`: the compound was called inactive.

Consider `COCCOCCOC`, for which the result was inactive.

As for `COC(=O)c1ccc(O)cc1`, the compound was classed as inactive.

`O=C(O)CCCCC(=O)O`: the outcome was inactive.

`Cc1cc(=O)[nH]c(=S)[nH]1`: the compound was called inactive.

Consider `Cc1nc(-c2ccc3c(c2)CCN(CCC2CCC(NC(=O)/C=C/c4ccc(F)cc4)CC2)CC3)no1` (configuration not stated), for which the result was inactive.

With `CC1=C(/C=C/C(C)=C/C=C/C(C)=C/CO)C(C)(C)CCC1`, the call was inactive.

`CC(=O)OC/C=C(\C)CCC=C(C)C`: the result was inactive.

Consider `COc1ccc(C)cc1N`, for which the result was inactive.

With `OC[C@@H](O)[C@@H](O)[C@H](O)[C@H](O)CO`, the result was inactive.

As to `NS(=O)(=O)c1cc2c(cc1Cl)NCNS2(=O)=O`, the result was inactive.

`NCCO`: the call was inactive.

As to `COc1ccc(S(=O)(=O)N2C(=O)[C@@](c3ccccc3OC)(N3C[C@H](O)C[C@H]3C(=O)N(C)C)c3cc(Cl)ccc32)c(OC)c1`, the AC50 is 85.5 µM (active).

`c1cc(-c2ccncc2)ccn1`: the outcome was inactive.

As to `Cc1nc(C)nc(N2C[C@@H](C)N(c3ccnc([C@@H](C)O)n3)[C@@H](C)C2)n1`, the compound was called inactive.

Consider `Cc1cccc([N+](=O)[O-])c1C`, for which the call was inactive.

As to `Cc1oc(-c2ccccc2)nc1CCOc1cccc2c1ccn2CCC(=O)O`, the concentration at half-maximal activity (AC50) was 50 µM (active).

With `CCOC(=O)CCC(=O)OCC`, the compound was called inactive.

Take `CN[C@H]1CC[C@@H](c2ccc(Cl)c(Cl)c2)c2ccc(S(N)(=O)=O)cc21`: the compound was classed as inactive.

In the case of `NC(=O)Cn1c(=O)cc(CCN2CCN(c3nccc4sccc34)CC2)c2ccc(F)cc21`, the compound was classed as inactive.

On to `CCCCCC(=O)O`, for which the call was inactive.

Regarding `Cc1ccc(C)c(O)c1C`, the compound was classed as inactive.

Consider `CC=Cc1ccc(O)c(OC)c1`, for which the result was inactive.

As for `CCCCN(CCCC)CCCC`, the outcome was inactive.

Turning to `C=CCc1ccc(O)c(OC)c1`, the compound was called inactive.

With `CCCCCCCCCCCCCO`, the call was inactive.

Turning to `CC(CO)OC(C)CO` (configuration not stated) (tested in a mixture with another compound), the compound was called inactive.

These data come from PubChem BioAssay (EPA / NIEHS).
